# According to PubChem BioAssay (NCATS):
# Values without a mark were called inactive. No rule for the calls is given here.
# Tested on: HIV-1 nucleocapsid protein NCp7 (binding to TG oligonucleotide)
# Assay: HIV Nucleocapsid (AID 346);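 also: potency is for inhibitors that block NC binding and lower polarization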
# Conditions: HIV-1 NC / fluorescein-TGTGTGTG probe, fluorescence polarization
# Outline: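 Reagents dispensed (10 nM TG4xF, 100 nM HIV-1 NC), plates spun, compounds pin-transferred, then incubated 1 hr at room temperature before FP imaging. Buffer: Hepes pH 7.5, 250mM NaCl, 1uM ZnCl2, 100 uM TCEP, 5 mM 2-mercaptoethanol.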
# Potency is read from the fitted curve at half-maximal effect.
row,SMILES,Potency
1,Cc1ccccc1-c1cc(-n2ccnc2)ncn1,> 20 µM
2,Cc1noc(C)c1-c1cncnc1N1CCN(C)CC1,> 20 µM
3,Cc1noc(C)c1C(=O)N1CCC2(CCCN(c3ncccn3)C2)CC1,> 20 µM
4,O=c1c(-c2ccccc2)nc2cnc(N3CCOCC3)nc2n1Cc1cccs1,> 20 µM
5,CN1CC[C@@]2(CCCN(C(=O)c3cccc(F)c3)C2)C1,> 20 µM
6,Cc1noc(C)c1-c1cc(N(C)C)ncn1,> 20 µM
7,Cn1cccc1C(=O)N1CCC[C@@]2(CCN(c3ccccn3)C2)C1,> 20 µM
8,COCCn1c(=O)c(-c2cccs2)nc2cnc(OCc3ccccc3)nc21,> 20 µM
9,COC(=O)N1CCC2(CCN(Cc3ccc(C#N)cc3)CC2)CC1,> 20 µM
10,O=C(c1csnn1)N1CCC[C@@]2(CCN(c3ccccc3)C2)C1,> 20 µM
11,Cn1c(=O)c(-c2cccc(Cl)c2)nc2cncnc21,> 20 µM
12,O=C(c1cccc(F)c1)N1CCC[C@@]2(CCN(Cc3nccs3)C2)C1,> 20 µM
13,Cc1noc(C)c1C(=O)N1CCC2(CC1)CN(c1ncccn1)C2,> 20 µM
14,O=C(c1cc(C(F)(F)F)cc(C(F)(F)F)c1)N1CCC2(CCCN(Cc3nccs3)C2)CC1,> 20 µM
15,Cc1nc2cnc(N3CCN(C)CC3)nc2n(C[C@H]2CCCO2)c1=O,> 20 µM
16,Cn1cc(-c2nc3cnc(Oc4cccc(Cl)c4)nc3n(CCC#N)c2=O)c2ccccc21,> 20 µM
17,N#Cc1ccc(CN2CCC3(CC2)CCN(C(=O)c2csnn2)CC3)cc1,> 20 µM
18,COC(=O)N1CCC2(CCCN(C(=O)Nc3ccccc3)C2)CC1,> 20 µM
19,Cc1noc(C)c1-c1nccc(N(C)C)n1,> 20 µM
20,CCNc1ncc2nc(-c3cn(C)c4ccccc34)c(=O)n(CCC#N)c2n1,> 20 µM

row,SMILES,Potency
1,COc1ncc2nc(CCc3ccccc3)c(=O)n(C)c2n1,> 20 µM
2,COCC(=O)N1CCC2(CCN(Cc3ccc(C#N)cc3)CC2)CC1,> 20 µM
3,COc1ccccc1-c1ccc2ncnc(NCc3cccnc3)c2c1,> 20 µM
4,COCC(=O)N1CCC[C@@]2(CCN(C(=O)Nc3ccc(OC)cc3)C2)C1,> 20 µM
5,COc1ccccc1-c1nc(NCCc2cnc[nH]2)c2ccccc2n1,> 20 µM
6,CN(C)c1ncc2ncc(=O)n(CCC#N)c2n1,> 20 µM
7,COc1ccc(Oc2ncc3nc(-c4cn(C)c5ccccc45)c(=O)n(C4CC4)c3n2)cc1,> 20 µM
8,COc1ccccc1CNc1ncnc2ccc(-c3ccc4c(c3)OCO4)cc12,> 20 µM
9,CC(=O)NCCNc1ncncc1-c1ccccc1C,> 20 µM
10,FC(F)(F)c1ccccc1-c1cc(NCc2cccnc2)ncn1,> 20 µM
11,Cn1cccc1C(=O)N1CCC2(CCCN(Cc3ccncc3)C2)CC1,> 20 µM
12,COc1cccc(Nc2ncc3nc(C)c(=O)n(C[C@H]4CCCO4)c3n2)c1,> 20 µM
13,COc1ncc2nc(C)c(=O)n(CCC#N)c2n1,> 20 µM
14,COc1ncc2nc(-c3cc(F)cc(F)c3)c(=O)n(CCc3ccccc3)c2n1,> 20 µM
15,CS(=O)(=O)N1CCC2(CC1)CN(C(=O)Nc1cccc(C#N)c1)C2,> 20 µM
16,COc1cccc(Cn2c(=O)c(-c3cccs3)nc3cnc(Nc4ccccc4)nc32)c1,> 20 µM
17,O=C(Nc1ccccc1)N1CC[C@@]2(CCCN(C(=O)c3cccc(F)c3)C2)C1,> 20 µM
18,O=C(c1ccncc1)N1CCC2(CCN(Cc3ccccc3)CC2)CC1,> 20 µM
19,CN(C)c1ncc2nc(-c3ccc(Cl)cc3)c(=O)n(CCC#N)c2n1,> 20 µM
20,c1ccc2c(Nc3ccncc3)nc(-c3ccc4c(c3)OCO4)nc2c1,> 20 µM
